# An excerpt weighted towards active compounds, which were near 7.4% of everything screened.
# Rab9 prom act – activators of Rab9 promoter; AID 485297; Potency, µM (doses to about 9.22 µM), without a hit: at the highest dose activation, negative = inhibition, actives largely listed as activators; hit rate 2.8% among 320,000; Huh7 Rab9 promoter-luciferase reporter, luminescence, 24 h; note: % of control where 0% means no effect; nearly all actives have a fitted effect of over 60% in size
#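 Luciferase signal after 10 min detection reagent at ambient indicates Rab9 promoter upregulation; stably transfected Huh7 cells were treated 24 h with compound in DMSO at 37 °C, 5% CO2.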
# ELG1 genotoxic – induces genotoxicity in HEK293T cells with luciferase-tagged ELG1; HEK293T ELG1-luciferase reporter, luminescence, 16 h; AID 504466; Potency, µM (series often up to 46 µM), for the others: at the highest dose activity change, positive = activation, usual class: activators; hit rate 1.3% among 330,000; note: % of control where 0% means no effect; nearly all actives have a fitted effect of over 60% in size
#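 Genotoxicity was scored as increased ELG1-luciferase reporter signal, measured by ONE-Glo luminescence (30 min, room temperature). Compound or vehicle exposure of the HEK293T reporter cells lasted 16 hr at 37°C.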
# SMN2 splice up – enhancers of SMN2 splice variant expression; hit rate 2.8% among 210,000; HEK293 SMN2-luciferase splicing reporter, luminescence, 30-36 h; Potency, µM (top dose mostly 46.1 µM), inactives show at the highest dose activity change, positive = activation, hits mostly activators; AID 1458; note: % of control where 0% means no effect; nearly all actives have a fitted effect of over 55% in size
#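 HEK293 cells carry an SMN2 minigene-luciferase reporter in which exon 7 inclusion puts luciferase in frame. Cells were seeded at 2000 cells/well, attached for 10-12 hours, then exposed to compounds for 30-36 hours at 37C before ONE-Glo luminescence.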
# FLuc counter – counter-screen for miR-21 project: firefly luciferase inhibitors or activators. hit rate 6.9% among 360,000. P08659. purified FLuc, Km substrates, luminescence inhibition. Potency, µM (top dose mostly 57.5 µM), for the others: at the highest dose activity change, negative = inhibition, hits mostly inhibitors;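 note: plate controls were vehicle for no effect and reference inhibitor for full effect; nearly all actives have a fitted effect of over 55% in size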
# Target sequence (P08659 whole entry, looked up): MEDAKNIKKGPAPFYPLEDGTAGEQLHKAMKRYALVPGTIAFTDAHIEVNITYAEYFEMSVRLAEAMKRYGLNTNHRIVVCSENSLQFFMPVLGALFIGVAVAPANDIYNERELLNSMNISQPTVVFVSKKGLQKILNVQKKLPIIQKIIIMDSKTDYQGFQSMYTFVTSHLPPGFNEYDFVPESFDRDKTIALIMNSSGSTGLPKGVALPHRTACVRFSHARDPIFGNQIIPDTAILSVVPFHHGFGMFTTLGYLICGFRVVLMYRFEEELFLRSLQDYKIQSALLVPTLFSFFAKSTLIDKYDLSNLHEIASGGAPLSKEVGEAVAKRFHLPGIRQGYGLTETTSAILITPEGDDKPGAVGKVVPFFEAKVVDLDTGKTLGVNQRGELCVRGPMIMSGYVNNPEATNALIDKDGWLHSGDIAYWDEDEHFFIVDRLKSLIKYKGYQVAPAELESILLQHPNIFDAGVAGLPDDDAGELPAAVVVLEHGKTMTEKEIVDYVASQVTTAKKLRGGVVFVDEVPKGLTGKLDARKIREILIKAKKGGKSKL
#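 Biochemical qHTS of compounds, final roughly 60 µM downward over six points, against 10 nM purified firefly luciferase using Km concentrations of substrates (10 uM D-luciferin, 10 uM ATP) in Tris acetate pH 7.5 buffer; luminescence output.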
# NPC1 promoter act – activates the NPC1 promoter | Huh7 NPC1 promoter luciferase reporter, 24 h | Potency, µM (series often up to 9.22 µM), for inactives: at the highest dose activation, usual class: activators | hit rate 2.4% among 320,000 | AID 485313; note: % of control where 0% means no effect; nearly all actives have a fitted effect of over 60% in size
#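 Huh7 reporter cells (NPC1 promoter driving luciferase) are dosed with compound for 24 h at 37 °C, 5% CO2; luciferase detection reagent is then added and luminescence measured after 10 min at ambient temperature.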
# The depositor's hits bear a star; u = inconclusive; x = not tested or not shown; [ ] = another dose, or the depositor's remark. Calls come from the whole dose curve; as a rule, active = well fitted curve in the direction sought with a large enough effect; inconclusive = small, poorly fitted or top-dose-only effect, or another doubt; inactive = no such curve, though single readings can be large; an effect the other way counts as inactive or inconclusive. Potency is the fitted concentration of half-maximal effect.
SMILES,Rab9 prom act,ELG1 genotoxic,SMN2 splice up,FLuc counter,NPC1 promoter act
Cc1ccc(S(=O)(=O)N2CCN(C(=O)CSC(=S)N3CCCC3)CC2)c(C)c1,0.1%,-1.5%,x,x,-9.3%
COc1cccc2oc3cc(C#Cc4ccccn4)ccc3c(=O)c12,3.16µM*,18.7%,x,4.78µM*,2.51µM*
CCCc1cc(C(=O)Nc2nnc(C)s2)cs1,3.55µM*,u,u,9.53µM*,u
COc1cccc(C(=O)Nc2ccncc2)c1,2.9%,-5.1%,x,-8.1%,-1.6%
c1ccc(C2Oc3ccccc3C3CC(c4cccs4)=NN32)cc1 (stereo not drawn),11.2%,7.5%,u,u,3.4%
Cc1cc2c(cc3c(SCc4ccc(Cl)cc4)nncn32)o1,x,x,x,1.7%,x
CC1(C)CNC(=O)c2sc(N3CCCCC3)nc2C1,22.3%,u,22.8%,15.1µM*,12.6%
COc1cccc(NC(=O)c2cccc(C(=O)Nc3cccc(OC)c3)c2)c1,9.6%,12.7%,x,-1.0%,10.2%
Cc1ccc(O)c(N/C=C/C(=O)c2ccc(F)cc2)c1,-3.5%,20.6µM*,x,2.39µM*,0.6%
COc1cccc(NC(=O)C(=O)NCCC2CCCCN2S(=O)(=O)c2ccccc2)c1 (stereo not drawn),12.7%,5.5%,x,23.9µM*,-0.2%
C/C(=N\Nc1nncc2ccccc12)c1ccc(C(C)(C)C)cc1,17.5%[1.84 µM],17.6%,x,7.57µM*,u
COc1ccc(-n2nc(C(=O)NCC(=O)NC(C)C)c3ccccc3c2=O)c(OC)c1,0.9%,-0.8%,x,-0.3%,3.8%
COc1ccccc1NC(=O)c1ccccc1NC(=O)c1cccs1,0.0%,1.6%,x,19µM*,-2.6%
CCN(CCCNC(=O)CN1N=C(c2ccccc2)CCC1=O)c1ccccc1,x,x,x,1.5%,x
Cc1ccc(NC(=S)C2=C(O)c3ccccc3N(C)S2(=O)=O)cc1,4.8%,-5.6%,-10.1%,19µM*,-0.4%
CCOc1cccc2cc(C(=O)NCc3ccccc3)c(=N)oc12,0.7%,16.0%,x,16.9µM*,-1.1%
O=C(O)c1ccc(N/N=C/c2cc(Br)cs2)cc1,0.1µM*,u,x,0.239µM*,0.0891µM*
COc1ccc2c(c1)cc(C(=O)N/N=C/c1c(O)c(C(=O)O)cc3ccccc13)n2C,0.1%,1.8%,x,2.39µM*,-0.4%
CCCn1c(/C=C/c2ccccc2)nc2ccccc21,1.78µM*,u,11.2µM*,3.01µM*,1.78µM*
CCO[C@H]1OC(C(=O)O)=C[C@@H](C)[C@@H]1CCCO,9.2%,0.2%,x,2.0%,-4.8%
O=C(COc1ccc(Cl)cc1Cl)OCC(=O)N1CCCc2ccccc21,-1.1%,4.2%,13.4%,-0.9%,-3.5%
COCCN1C2=C(C(=O)CC(C)(C)C2)C(c2ccc(OC)c(OC)c2)C2=C1CC(C)(C)CC2=O,-2.1%,-0.6%,x,1.1%,-3.4%
Cc1ccc(C(C)NC(=S)NC2CCCCC2)c(C)c1 (stereo not drawn),-0.5%,-9.7%,x,0.4%,-3.8%
Cc1ccc(N(CC(=O)NCC2CCCO2)C(=O)CCC(=O)Nc2nccs2)cc1 (stereo not drawn),-0.3%,2.9%,x,7.3%,-3.6%
O=C(Nc1ccc(CN2CCOCC2)cc1)c1ccc2ccccc2c1,1.41µM*,u,x,8.49µM*,1µM*
SMILES,Rab9 prom act,ELG1 genotoxic,SMN2 splice up,FLuc counter,NPC1 promoter act
Cc1cc(C(=O)c2cnc(/N=C/N(C)C)s2)cc(C)c1O,1.2%,u,11.2%,-9.4%,-3.9%
O=C(Nc1ccc(NS(=O)(=O)c2ccccc2)cc1)c1ccccc1Cl,x,-1.7%,x,x,x
COc1ccc(-c2cn3c(n2)sc2cc(C(=O)Nc4ccc(C)cc4C)ccc23)cc1,x,x,x,-1.0%,x
O=C(Nc1ccc(N2CCOCC2)c(Cl)c1)c1ccc(Br)o1,3.16µM*,u,4.47µM*,8.49µM*,1.41µM*
C/C(=N\OC(=O)c1c(-c2ccccc2Cl)noc1C)c1nccs1,-0.4%,-2.0%,x,5.0%,-1.4%
O=C(Nc1ccc(Cl)cc1)C1C2C=CC3(O2)C1C(=O)N(CCCN1CCCCC1)C3C(=O)NC1CCCCC1 (stereo not drawn),0.8%,-1.5%,x,3.7%,3.5%

# High-throughput results from PubChem.
